# Results from PubChem BioAssay.
# Calls of active or inactive are those of the source. Unless noted, the rule behind the calls is not given here.
# Columns and labels:
# [1] = compounds binding Alexa647 anti-His antibody – biochemical, small-molecule microarray, 635 nm fluorescence, artefact control for SMM control protein annotation, primary screen (AID 1128); conditions: higher = more signal;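 note: score merges feature fluorescence with signal-to-noise for each printed compound spot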
# [2] = test system: Human papillomavirus type 1a E7 protein (residues 1-88); test: HPV1a E7 small-molecule binders, primary screen, biochemical, small-molecule microarray, residues 1-88, 635 nm (AID 1129); conditions: small-molecule microarray binding, fluorescence 635 nm; higher = more signal
# [3] = target: Focal adhesion kinase 1 (Homo sapiens) (UniProt Q05397); test: PTK2 protein binding on printed compound slides – biochemical, small-molecule microarray, 635/667 nm fluorescence, BSA, DTT, primary screen (AID 1130); conditions: 635 nm fluorescence, higher = more signal;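 note: composite of spot emission at 667 nm and signal to noise over triplicate slides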
# [4] = test system: Fibrinogen (Alexa647-labelled); test: Alexa647-fibrinogen binding to printed small molecules – biochemical, small-molecule microarray, 635/667 nm fluorescence, artefact control for SMM control-protein annotation, profiling panel (AID 1131); conditions: fibrinogen-A647 binding fluorescence, higher = more signal;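 note: z-score merges 667 nm fluorescence with per-spot signal-to-noise over triplicate slides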
# [5] = target: Follistatin (Homo sapiens) (UniProt P19883); test: FST protein binding to printed compounds – biochemical, small-molecule microarray, 635/667 nm fluorescence, primary screen (AID 1132); conditions: 635 nm fluorescence, higher = more signal
# [6] = target: Fibroblast growth factor 2 (Homo sapiens) (UniProt P09038); test: basic fibroblast growth factor binding to printed compounds – biochemical, small-molecule microarray, 635/667 nm fluorescence, primary screen (AID 1133); conditions: FGF2, fluorescence 635/667, higher = more signal
# [7] = JC-1 mitochondrial potential readout, lung cancer cells – cell-based, A549, JC-1 fluorescence, basal, 24 h, 100 nL, profiling panel (AID 1138); conditions: higher = more signal;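 note: A549 lung adenocarcinoma cells under basal conditions with no added stimulus; test concentration not given here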
# Lefty1 = Lefty1 protein binding to printed compounds – biochemical, small-molecule microarray, 635/667 nm fluorescence, primary screen (AID 1139); conditions: fluorescence 635/667, higher = more signal
# [8] = test system: wheat germ agglutinin (Triticum aestivum), Alexa647-labelled; test: Alexa647-WGA lectin binding to printed small molecules – biochemical, small-molecule microarray, 635/667 nm fluorescence, artefact control for SMM control-protein annotation, profiling panel (AID 1140); conditions: WGA-A647 binding, 635 nm fluorescence, higher = more signal;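 note: score merges 667 nm feature emission with signal to noise over triplicate slides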
# [9] = target: Luciferin 4-monooxygenase (Photinus pyralis) (UniProt P08659); test: inhibition of purified Photinus pyralis luciferase – biochemical, luminescence, purified enzyme, 2006 set, primary screen (AID 1141); conditions: purified firefly luciferase, SteadyGlo luminescence, 30 min; higher = more signal, called active from +8 up or from −8 down;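 note: cell-free assay with purified firefly luciferase at 100 ng per well in PBS; test concentration not given here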
# [10] = test system: Wnt5a (protein binding on small-molecule microarray); test: small molecules binding Wnt5a protein – biophysical, small-molecule microarray, 635/667 nm fluorescence, primary screen (AID 1142); conditions: 635 nm fluorescence, higher = more signal;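 note: fluorescence read at 667 nm with signal to noise per printed feature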
# [11] = ATP-based viability of Huh7 replicon cells – cell-based, CellTiter-Glo luminescence, basal, 48 h, cytotoxicity control for HCV replication inhibitor project, primary screen (AID 1143); conditions: higher = more signal, called active from +8 up or from −8 down;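 note: Huh7 hepatoma cells carrying a hepatitis C replication reporter with no stimulus; test concentration not given here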
# [12] = Pseudomonas biofilm growth suppression – PAO1 strain, BacTiter-Glo luminescence, LB-PBS, primary screen (AID 1144); conditions: P. aeruginosa PAO1 biofilm, 12 h, higher = more signal
# [13] = basal CRE-LacZ reporter activity in PC12 – cell-based, unstimulated, primary screen (AID 1145); conditions: no forskolin, luminescence, 4.5 h, higher = more signal, called active from +8 up or from −8 down
# [14] = forskolin-driven CRE-LacZ activity in PC12 – cell-based, CRE-LacZ reporter, forskolin-stimulated, primary screen (AID 1146); conditions: luminescence, 4.5 h, higher = more signal, called active from +8 up or from −8 down;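 note: PC12 cells with 6xCRE LacZ reporter stimulated by forskolin 10 µM; beta-galactosidase reporter signal reflecting CREB driven transcription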
# [15] = target: Streptavidin (Streptomyces avidinii) (UniProt P22629); test: compounds binding control protein streptavidin – biophysical, small-molecule microarray, 635/667 nm fluorescence, artefact control for SMM compound annotation, primary screen (AID 1147); conditions: higher = more signal;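 note: signal reflects streptavidin binding to arrayed compounds as a control protein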
# [16] = probe aInhba binding on compound microarray – biochemical, small-molecule microarray, 635/667 nm fluorescence, primary screen (AID 1148); conditions: higher = more signal;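 note: score merges 667nm spot fluorescence with signal-to-noise for antibody binding to printed compounds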
# Torsin-1A (Homo sapiens) [17] = target: Torsin-1A (Homo sapiens) (UniProt O14656); test: TOR1A wild-type binding on microarray – cell lysate, small-molecule microarray, lysate, 635/667 nm, primary screen (AID 1149); conditions: COS7 hTOR1A-WT lysate, 635 nm fluorescence, higher = more signal
# Torsin-1A (Homo sapiens) [18] = target: Torsin-1A (Homo sapiens) (UniProt O14656); test: torsin A mutant lysate binding on microarrays – cell lysate, small-molecule microarray, COS7 lysate, 635/667 nm fluorescence, primary screen (AID 1150); conditions: COS7 hTOR1A mutant lysate, 635 nm fluorescence, higher = more signal;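 note: score pools 667 nm emission and signal to noise measuring lysate protein binding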
# [19] = test system: Sonic hedgehog protein (Shh); test: Sonic hedgehog microarray binding compounds – biochemical, small-molecule microarray, 635/667 nm fluorescence, primary screen (AID 1151); conditions: 635 nm fluorescence, higher = more signal;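 note: Shh protein binding to compounds spotted on small-molecule microarray slides; score combines spot fluorescence intensity with signal-to-noise across triplicate slides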
# Chain of Fibroblast growth factor 2 (Homo sapiens) (P09038 whole entry, looked up): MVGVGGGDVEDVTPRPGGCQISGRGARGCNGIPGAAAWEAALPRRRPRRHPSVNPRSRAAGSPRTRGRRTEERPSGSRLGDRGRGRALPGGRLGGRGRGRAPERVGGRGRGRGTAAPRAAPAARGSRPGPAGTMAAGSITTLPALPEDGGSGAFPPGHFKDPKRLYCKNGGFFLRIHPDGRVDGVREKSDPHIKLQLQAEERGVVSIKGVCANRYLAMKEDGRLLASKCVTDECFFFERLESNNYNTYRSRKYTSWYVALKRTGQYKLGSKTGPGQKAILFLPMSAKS
# Chain of Streptavidin (Streptomyces avidinii) (P22629 whole entry, looked up): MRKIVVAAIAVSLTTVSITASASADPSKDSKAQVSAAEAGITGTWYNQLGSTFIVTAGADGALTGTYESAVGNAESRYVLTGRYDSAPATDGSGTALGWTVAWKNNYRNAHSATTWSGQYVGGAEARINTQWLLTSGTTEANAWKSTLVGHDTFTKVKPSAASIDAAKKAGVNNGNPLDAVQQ
# Chain of Focal adhesion kinase 1 (Homo sapiens) (Q05397 whole entry, looked up): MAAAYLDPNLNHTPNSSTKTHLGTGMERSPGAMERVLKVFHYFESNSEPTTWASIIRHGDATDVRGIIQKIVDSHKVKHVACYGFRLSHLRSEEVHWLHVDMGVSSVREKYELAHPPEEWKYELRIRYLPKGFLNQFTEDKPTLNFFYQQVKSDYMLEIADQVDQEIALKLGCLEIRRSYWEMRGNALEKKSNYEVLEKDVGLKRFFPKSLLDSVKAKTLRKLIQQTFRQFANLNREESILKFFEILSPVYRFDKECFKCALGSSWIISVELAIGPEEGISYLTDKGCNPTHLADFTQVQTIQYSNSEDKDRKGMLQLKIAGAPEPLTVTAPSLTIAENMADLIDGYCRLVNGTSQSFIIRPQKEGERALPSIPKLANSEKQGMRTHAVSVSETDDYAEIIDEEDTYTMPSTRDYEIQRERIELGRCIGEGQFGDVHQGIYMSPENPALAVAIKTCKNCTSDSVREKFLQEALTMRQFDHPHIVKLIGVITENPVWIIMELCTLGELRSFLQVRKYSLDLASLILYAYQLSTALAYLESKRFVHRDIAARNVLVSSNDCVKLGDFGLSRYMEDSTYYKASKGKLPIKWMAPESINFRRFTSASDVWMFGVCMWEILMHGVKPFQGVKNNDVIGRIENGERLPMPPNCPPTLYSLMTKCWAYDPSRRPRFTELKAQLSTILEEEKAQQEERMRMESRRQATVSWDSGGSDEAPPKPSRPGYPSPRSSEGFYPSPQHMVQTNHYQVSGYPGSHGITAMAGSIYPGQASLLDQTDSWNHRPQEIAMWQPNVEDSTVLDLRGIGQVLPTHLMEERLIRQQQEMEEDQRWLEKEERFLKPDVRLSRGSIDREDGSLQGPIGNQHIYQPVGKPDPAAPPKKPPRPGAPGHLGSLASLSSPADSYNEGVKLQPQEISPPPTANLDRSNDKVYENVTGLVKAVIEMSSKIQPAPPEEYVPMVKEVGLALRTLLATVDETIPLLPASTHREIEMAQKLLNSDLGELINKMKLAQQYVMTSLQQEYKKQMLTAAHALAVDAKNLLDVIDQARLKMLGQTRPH
# Chain of Luciferin 4-monooxygenase (Photinus pyralis) (P08659 whole entry, looked up): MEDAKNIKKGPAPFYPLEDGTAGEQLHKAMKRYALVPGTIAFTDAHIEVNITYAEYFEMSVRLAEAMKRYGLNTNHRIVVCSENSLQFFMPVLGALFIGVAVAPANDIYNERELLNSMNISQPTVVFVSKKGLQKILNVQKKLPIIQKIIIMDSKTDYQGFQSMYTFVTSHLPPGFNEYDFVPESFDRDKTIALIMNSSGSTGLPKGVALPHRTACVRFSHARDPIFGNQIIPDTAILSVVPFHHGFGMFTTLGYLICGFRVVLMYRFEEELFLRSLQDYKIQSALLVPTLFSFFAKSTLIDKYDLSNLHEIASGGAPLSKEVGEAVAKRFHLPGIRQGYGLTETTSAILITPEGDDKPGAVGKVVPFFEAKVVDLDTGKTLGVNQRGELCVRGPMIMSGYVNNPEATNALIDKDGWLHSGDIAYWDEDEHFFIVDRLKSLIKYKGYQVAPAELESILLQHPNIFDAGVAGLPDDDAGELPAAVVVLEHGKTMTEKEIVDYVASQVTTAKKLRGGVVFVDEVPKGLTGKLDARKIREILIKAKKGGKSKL
# Chain of Follistatin (Homo sapiens) (P19883 whole entry, looked up): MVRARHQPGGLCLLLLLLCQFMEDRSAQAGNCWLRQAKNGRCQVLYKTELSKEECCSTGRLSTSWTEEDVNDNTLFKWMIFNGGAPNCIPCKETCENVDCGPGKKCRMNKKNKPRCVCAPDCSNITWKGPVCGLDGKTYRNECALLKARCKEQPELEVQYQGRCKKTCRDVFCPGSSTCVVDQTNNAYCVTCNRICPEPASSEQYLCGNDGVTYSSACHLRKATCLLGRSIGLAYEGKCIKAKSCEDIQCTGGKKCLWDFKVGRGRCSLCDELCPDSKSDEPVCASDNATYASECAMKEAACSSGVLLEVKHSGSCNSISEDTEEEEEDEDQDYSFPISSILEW
# Chain of Torsin-1A (Homo sapiens) (O14656 whole entry, looked up): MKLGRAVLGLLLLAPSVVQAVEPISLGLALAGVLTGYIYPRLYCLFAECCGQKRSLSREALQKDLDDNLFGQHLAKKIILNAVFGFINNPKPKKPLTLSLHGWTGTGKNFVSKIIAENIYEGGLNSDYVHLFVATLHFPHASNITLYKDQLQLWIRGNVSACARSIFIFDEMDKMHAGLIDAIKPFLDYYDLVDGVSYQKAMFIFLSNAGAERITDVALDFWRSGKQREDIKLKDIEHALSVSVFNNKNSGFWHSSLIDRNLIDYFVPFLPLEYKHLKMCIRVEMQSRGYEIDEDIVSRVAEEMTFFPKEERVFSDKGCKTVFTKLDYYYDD
SMILES,composite z-score [1],composite z-score [2],composite z-score [3],composite z-score [4],composite z-score [5],composite z-score [6],z-score [7],composite z-score (Lefty1),composite z-score [8],z-score [9],composite z-score [10],z-score [11],z-score [12],z-score [13],z-score [14],composite z-score [15],composite z-score [16],composite z-score (Torsin-1A (Homo sapiens) [17]),composite z-score (Torsin-1A (Homo sapiens) [18]),composite z-score [19]
CCCNC(=O)OC[C@H]1O[C@H](c2ccccc2)C=C[C@@H]1Oc1ccc(OC)cc1,0.98,0.0455,-0.0038,0.25,-0.143,-0.179,-0.388,0.212,-0.114,-0.533 (inactive),-0.0663,-0.234 (inactive),0.404 (inactive),0.735 (inactive),-0.353 (inactive),1.48,-0.0719,-0.131,0.144,0.0199
CCOC(=O)NN=C1C[C@@H](O)[C@@H](O)[C@@H]2[C@@H]3C(=O)N([C@@H](C)c4ccccc4)C(=O)[C@@H]3CC[C@@H]12,-0.43,0.0085,0.692,0.897,1.28,0.642,-0.337,1.3,0.193,0.685 (inactive),0.229,0.261 (inactive),-0.353 (inactive),-0.475 (inactive),-0.14 (inactive),-0.468,-0.0313,2.58,2.5,1.37
CCCCc1nc2c(c3c1C[C@H](C)OC3)CN(CCOc1ccccc1)CC2,0.818,0.334,-0.117,0.75,0.766,0.913,3.89,1.23,0.38,-1.94 (inactive),0.0426,-1.65 (inactive),-2.34 (inactive),7.15 (inactive),-1.03 (inactive),0.501,-0.1,0.599,-0.0271,1.32
CCOC(=O)NN=C1C[C@@H](O)[C@@H](O)[C@@H]2[C@@H]3C(=O)N(Cc4ccccc4)C(=O)[C@@H]3CC[C@H]12,0.347,-0.143,0.0254,0.706,0.0086,-0.227,-0.39,0.3,0.0439,0.746 (inactive),-0.0307,-0.239 (inactive),-0.704 (inactive),-0.837 (inactive),-0.175 (inactive),1.09,-0.214,0.0722,1.36,-0.171
CCCCC#C[C@@H]1C=C[C@H](Oc2cc(OC)c(OC)c(OC)c2)[C@@H](COC(=O)OCC)O1,0.054,-0.637,-0.253,0.388,0.135,0.265,2.36,0.386,-0.0925,-1.12 (inactive),-0.282,-0.721 (inactive),-0.264 (inactive),2 (inactive),-0.684 (inactive),-0.523,-0.173,-0.0251,-0.361,0.375
CCOC(=O)[C@H](Cc1ccccc1)NC(=O)CCC1CC(OC(=O)NCCc2ccc(F)cc2)CC2(CCCC(COC(=O)NCC3CCCCC3)O2)O1 (stereo not given in full),0.542,0.816,0.465,0.656,0.857,0.238,0.812,1.21,0.395,0.356 (inactive),0.0457,-0.224 (inactive),-1.12 (inactive),0.29 (inactive),0.624 (inactive),0.644,0.0074,0.846,0.438,1.23
CCN1C(=O)[C@H]2[C@H]3[C@H](O)[C@H](O)CC(=NOC[C@H]4O[C@H](c5ccccc5)C=C[C@@H]4Oc4ccc(OC)cc4)[C@@H]3CC[C@H]2C1=O,-0.157,0.829,-0.139,0.894,0.74,1.01,0.385,1.19,0.246,0.468 (inactive),0.353,-0.509 (inactive),1.13 (inactive),0.843 (inactive),0.126 (inactive),0.29,0.0497,0.66,0.586,0.827
O=C1[C@H]2[C@H]3[C@H](O)[C@H](O)CC(=NOC[C@@H](O)COCc4ccco4)[C@H]3CC[C@H]2C(=O)N1C[C@@H]1CCCO1,0.605,0.225,-0.173,-1.27,0.987,1.61,-0.644,1.34,-0.23,1.02 (inactive),0.228,0.208 (inactive),-0.136 (inactive),0.424 (inactive),0.261 (inactive),-0.0239,-0.111,3.31,2.75,0.793
COC(=O)NCC=Cc1nc(CCCO)co1,0.53,0.804,-0.0457,0.0947,0.614,0.564,-0.223,0.706,-0.0407,0.604 (inactive),0.134,-0.068 (inactive),0.633 (inactive),0.286 (inactive),-0.0562 (inactive),0.362,-0.353,0.519,0.802,0.883
COC(=O)CC=C[C@@H](C)[C@@H](C=NOCC[C@@H]1C=C[C@H](OC(C)=O)[C@@H](COC(C)=O)O1)OC,-0.131,0.34,0.222,-0.902,0.73,0.785,0.493,0.66,-0.876,0.177 (inactive),0.38,0.309 (inactive),0.711 (inactive),-0.557 (inactive),0.0921 (inactive),-0.227,0.0565,0.563,0.359,0.19
